The values that follow come from PubChem BioAssay AID504892 (The Scripps Research Institute Molecular Screening Center, 2011).

Unmarked numbers belong to inactive results. The source made the active and inactive calls. The rule behind the calls is not given here.

In general, inhibition refers to the percentage by which the read-out fell short of the control.

The test deals with sn-1-specific diacylglycerol lipase ABHD11 (Homo sapiens) (UniProt Q8NFV4). The test is described as follows: ABHD11 inhibitors, late-stage follow-up, gel-based ABPP, fluorescence, human isoform (AID 504892). To be noted: human ABHD11 proteome; at 20 µM (top of the series) unless noted.
Chain of sn-1-specific diacylglycerol lipase ABHD11 (Homo sapiens) (Q8NFV4 whole entry, looked up, canonical isoform): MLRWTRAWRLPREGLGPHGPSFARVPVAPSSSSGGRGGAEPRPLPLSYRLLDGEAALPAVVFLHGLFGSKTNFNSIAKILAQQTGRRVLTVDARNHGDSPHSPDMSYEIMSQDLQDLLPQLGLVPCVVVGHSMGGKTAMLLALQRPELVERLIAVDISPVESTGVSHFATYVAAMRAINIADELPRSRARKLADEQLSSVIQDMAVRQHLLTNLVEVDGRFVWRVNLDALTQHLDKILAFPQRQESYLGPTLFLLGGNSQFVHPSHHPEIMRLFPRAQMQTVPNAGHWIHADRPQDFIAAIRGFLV

As to `CCC1CCCCN1C(=O)n1ncc(C(O)(c2ccccc2)c2ccccc2)n1` (configuration not stated), the inhibition is 100% [at 0.15 µM] (active).
Consider `CCC1CCCCN1C(=O)Oc1ccc([N+](=O)[O-])cc1` (configuration not stated), for which the inhibition is 0%.
